Measurements reported in the supplement of paper PMC11732987, “Enantioselective OTUD7B fragment discovery through chemoproteomics screening and high-throughput optimisation” (Communications Chemistry, 2025).

What was measured:
Assay in all cases: log2 ratio of Biotin-Ahx-Ub-VS probe labelling (fragment/DMSO); higher = less target engagement (more negative = stronger competition), active = hit call of the paper (q ≤ 0.05, log2 ratio ≤ -1)
Conditions in all cases: compound concentration: 200 uM; treatment time: 3 h
USP42 = molecular target: T1, USP42 (UniProt Q9H9J4)
T1 sequence (whole entry): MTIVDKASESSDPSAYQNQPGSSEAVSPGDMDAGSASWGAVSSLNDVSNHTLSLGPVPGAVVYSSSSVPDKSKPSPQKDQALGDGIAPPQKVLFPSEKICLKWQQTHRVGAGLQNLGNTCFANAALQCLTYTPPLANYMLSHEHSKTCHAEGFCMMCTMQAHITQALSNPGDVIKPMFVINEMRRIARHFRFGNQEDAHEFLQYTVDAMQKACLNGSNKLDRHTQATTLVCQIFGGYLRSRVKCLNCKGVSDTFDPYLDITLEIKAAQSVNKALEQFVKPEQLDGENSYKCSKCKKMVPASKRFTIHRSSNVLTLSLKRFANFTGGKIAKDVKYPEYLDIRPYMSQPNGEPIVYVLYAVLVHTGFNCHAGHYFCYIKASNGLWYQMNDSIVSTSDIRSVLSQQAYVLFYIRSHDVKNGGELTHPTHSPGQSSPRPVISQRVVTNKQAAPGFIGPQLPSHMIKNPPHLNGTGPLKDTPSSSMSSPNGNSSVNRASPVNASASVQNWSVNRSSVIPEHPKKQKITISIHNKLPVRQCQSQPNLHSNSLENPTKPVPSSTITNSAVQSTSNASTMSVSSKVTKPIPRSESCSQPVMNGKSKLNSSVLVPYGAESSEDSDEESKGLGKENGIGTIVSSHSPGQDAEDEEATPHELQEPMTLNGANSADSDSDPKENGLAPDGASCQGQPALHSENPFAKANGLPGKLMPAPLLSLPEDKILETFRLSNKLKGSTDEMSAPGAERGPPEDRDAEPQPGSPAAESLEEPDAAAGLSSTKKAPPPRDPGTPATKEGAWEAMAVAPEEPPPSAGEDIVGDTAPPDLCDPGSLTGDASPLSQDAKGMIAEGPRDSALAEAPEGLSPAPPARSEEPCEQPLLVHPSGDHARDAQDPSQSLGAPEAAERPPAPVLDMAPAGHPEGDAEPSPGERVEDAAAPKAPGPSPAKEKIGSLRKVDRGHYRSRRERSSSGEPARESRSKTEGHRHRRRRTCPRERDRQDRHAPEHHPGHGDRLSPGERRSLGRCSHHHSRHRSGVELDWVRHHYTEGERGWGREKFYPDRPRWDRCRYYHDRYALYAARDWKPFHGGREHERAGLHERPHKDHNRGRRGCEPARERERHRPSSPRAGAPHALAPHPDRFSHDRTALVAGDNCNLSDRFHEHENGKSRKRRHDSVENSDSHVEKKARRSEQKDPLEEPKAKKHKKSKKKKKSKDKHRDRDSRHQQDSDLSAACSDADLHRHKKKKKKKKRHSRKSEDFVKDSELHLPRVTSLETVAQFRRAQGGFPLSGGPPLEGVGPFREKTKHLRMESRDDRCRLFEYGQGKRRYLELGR
Outline: (§1)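 Using Biotin-Ahx-Ub-VS at 0.5 µM final for 1 h, DUBs were labelled in HEK293T lysate (495 µg per sample) that had first been treated in triplicate with fragment at 200 µM or vehicle for 3 h. NeutrAvidin enrichment, LysC and trypsin digestion and diaPASEF LC-MS/MS followed. Spectronaut label-free quantities were global-median-normalised. Values are average log2 fragment/vehicle ratios by unpaired t-test, using proteins with ≥2 unique peptides.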

USP46 = USP46 (UniProt P62068)
Outline: as §1

USP47 = molecular target: T2, USP47 (UniProt Q96K76)
T2 sequence (whole entry): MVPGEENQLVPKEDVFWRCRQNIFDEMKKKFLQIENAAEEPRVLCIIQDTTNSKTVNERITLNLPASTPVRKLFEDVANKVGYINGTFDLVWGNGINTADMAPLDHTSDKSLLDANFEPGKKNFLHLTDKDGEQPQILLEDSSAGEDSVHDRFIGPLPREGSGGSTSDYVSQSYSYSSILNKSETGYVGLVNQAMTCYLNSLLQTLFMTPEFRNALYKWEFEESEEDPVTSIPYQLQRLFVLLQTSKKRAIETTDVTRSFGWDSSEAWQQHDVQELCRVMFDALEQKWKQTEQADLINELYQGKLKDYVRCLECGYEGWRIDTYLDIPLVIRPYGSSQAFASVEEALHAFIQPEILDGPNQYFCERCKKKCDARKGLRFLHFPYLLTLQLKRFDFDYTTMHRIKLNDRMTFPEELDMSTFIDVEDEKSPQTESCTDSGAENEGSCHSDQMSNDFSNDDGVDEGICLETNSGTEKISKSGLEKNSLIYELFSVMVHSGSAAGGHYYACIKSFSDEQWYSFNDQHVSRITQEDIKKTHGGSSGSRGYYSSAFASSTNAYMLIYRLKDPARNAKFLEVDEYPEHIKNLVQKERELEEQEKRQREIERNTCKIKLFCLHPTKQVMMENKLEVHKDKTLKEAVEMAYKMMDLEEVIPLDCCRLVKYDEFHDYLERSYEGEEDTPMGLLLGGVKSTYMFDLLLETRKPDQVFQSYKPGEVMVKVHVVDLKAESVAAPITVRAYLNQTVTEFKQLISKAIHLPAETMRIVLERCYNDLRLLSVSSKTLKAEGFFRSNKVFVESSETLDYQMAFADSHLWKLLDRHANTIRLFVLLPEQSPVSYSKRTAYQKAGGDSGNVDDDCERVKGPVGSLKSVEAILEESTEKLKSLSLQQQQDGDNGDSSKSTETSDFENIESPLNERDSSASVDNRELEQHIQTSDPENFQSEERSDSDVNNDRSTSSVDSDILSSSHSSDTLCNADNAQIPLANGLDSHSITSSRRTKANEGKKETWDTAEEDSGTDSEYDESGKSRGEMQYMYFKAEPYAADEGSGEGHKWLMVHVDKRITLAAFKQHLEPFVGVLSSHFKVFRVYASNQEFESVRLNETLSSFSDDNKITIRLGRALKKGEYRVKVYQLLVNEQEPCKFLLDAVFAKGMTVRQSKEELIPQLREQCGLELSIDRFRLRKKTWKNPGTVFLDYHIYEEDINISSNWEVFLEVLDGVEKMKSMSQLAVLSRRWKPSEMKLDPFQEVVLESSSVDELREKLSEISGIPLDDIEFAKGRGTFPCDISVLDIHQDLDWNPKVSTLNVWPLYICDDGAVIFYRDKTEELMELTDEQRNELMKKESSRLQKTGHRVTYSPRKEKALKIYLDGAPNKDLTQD
Outline: as §1

USP48 = molecular target: T3, USP48 (UniProt Q86UV5)
T3 sequence (whole entry): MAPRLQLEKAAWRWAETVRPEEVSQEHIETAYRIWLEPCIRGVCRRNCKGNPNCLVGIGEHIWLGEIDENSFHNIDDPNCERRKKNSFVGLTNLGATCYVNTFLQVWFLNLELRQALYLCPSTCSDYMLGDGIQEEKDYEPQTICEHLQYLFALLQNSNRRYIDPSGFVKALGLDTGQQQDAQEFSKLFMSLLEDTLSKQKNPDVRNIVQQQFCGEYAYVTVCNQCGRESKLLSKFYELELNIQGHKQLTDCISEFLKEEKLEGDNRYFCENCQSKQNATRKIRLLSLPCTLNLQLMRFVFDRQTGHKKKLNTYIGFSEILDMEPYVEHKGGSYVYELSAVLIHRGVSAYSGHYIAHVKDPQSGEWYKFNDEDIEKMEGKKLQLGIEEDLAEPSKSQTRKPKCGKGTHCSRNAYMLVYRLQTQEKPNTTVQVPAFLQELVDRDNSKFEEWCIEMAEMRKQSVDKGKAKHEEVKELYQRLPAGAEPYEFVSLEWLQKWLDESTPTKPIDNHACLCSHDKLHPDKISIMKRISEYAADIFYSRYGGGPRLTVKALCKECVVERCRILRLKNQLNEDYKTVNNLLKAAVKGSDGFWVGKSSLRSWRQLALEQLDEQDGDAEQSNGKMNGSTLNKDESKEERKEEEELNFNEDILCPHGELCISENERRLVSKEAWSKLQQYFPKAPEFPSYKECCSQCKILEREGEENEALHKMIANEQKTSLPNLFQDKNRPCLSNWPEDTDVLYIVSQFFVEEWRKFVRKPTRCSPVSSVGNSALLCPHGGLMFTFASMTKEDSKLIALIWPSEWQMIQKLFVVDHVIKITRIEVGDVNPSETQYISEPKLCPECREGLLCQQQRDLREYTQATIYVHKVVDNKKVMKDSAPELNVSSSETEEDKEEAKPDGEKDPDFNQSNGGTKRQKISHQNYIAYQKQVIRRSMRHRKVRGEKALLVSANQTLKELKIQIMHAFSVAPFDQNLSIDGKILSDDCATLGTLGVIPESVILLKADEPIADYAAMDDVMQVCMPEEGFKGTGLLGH
Outline: as §1

USP5 = molecular target: T4, USP5 (UniProt P45974)
T4 sequence (whole entry): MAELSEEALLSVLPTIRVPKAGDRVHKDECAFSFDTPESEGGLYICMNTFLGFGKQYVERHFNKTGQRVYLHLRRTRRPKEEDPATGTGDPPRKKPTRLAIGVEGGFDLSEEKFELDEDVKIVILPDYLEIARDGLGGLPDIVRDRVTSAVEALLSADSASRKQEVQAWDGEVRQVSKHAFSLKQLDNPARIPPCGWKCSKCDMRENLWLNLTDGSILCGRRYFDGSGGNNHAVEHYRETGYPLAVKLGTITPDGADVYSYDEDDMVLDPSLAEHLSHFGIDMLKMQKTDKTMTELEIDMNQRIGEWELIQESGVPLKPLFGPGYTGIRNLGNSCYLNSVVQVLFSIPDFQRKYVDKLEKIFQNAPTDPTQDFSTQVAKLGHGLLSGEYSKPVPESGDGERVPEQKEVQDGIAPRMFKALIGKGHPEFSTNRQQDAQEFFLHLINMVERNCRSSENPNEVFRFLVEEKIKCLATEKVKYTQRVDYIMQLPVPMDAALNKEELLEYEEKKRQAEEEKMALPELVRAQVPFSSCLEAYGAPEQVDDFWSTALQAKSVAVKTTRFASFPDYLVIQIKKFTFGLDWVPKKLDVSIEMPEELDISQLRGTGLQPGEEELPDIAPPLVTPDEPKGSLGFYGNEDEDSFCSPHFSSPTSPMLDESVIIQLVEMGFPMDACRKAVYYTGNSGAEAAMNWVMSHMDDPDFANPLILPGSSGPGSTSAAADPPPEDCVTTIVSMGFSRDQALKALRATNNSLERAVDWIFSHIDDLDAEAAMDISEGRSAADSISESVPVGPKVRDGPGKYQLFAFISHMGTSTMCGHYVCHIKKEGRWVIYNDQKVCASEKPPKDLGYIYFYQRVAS
Outline: as §1

USP54 = USP54 (UniProt Q70EL1)
Outline: as §1

USP7 = USP7 (UniProt Q93009)
Outline: as §1

USP8 = molecular target: T5, USP8 (UniProt P40818)
T5 sequence (whole entry): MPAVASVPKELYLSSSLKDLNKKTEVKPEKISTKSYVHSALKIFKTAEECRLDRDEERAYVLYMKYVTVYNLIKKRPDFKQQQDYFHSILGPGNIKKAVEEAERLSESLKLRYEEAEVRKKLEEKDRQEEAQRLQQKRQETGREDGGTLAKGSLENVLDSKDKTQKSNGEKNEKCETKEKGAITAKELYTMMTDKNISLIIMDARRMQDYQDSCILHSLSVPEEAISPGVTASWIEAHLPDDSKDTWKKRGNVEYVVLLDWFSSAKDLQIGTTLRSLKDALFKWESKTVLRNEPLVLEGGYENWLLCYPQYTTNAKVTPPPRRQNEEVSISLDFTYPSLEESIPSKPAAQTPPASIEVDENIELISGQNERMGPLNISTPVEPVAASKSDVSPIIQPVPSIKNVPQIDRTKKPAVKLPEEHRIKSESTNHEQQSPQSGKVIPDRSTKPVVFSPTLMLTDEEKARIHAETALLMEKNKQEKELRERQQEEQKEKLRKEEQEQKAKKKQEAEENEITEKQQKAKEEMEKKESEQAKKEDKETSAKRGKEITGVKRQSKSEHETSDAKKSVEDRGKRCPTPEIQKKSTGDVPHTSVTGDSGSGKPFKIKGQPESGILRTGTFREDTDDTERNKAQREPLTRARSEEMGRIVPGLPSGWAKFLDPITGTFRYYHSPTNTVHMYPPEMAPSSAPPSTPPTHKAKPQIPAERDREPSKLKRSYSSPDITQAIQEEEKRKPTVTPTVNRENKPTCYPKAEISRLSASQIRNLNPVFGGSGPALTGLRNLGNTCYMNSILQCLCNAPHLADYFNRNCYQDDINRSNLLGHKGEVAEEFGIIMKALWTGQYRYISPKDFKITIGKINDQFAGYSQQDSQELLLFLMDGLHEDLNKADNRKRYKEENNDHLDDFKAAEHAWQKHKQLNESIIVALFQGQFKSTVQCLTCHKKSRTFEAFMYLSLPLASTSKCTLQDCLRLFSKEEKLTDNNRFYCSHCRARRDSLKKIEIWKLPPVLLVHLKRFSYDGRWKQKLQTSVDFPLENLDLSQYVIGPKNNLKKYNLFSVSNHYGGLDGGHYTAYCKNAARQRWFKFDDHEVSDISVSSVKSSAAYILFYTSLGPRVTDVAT
Outline: as §1

Measured: log2 ratio of Biotin-Ahx-Ub-VS probe labelling

Chain of USP7 (Q93009 whole entry, looked up): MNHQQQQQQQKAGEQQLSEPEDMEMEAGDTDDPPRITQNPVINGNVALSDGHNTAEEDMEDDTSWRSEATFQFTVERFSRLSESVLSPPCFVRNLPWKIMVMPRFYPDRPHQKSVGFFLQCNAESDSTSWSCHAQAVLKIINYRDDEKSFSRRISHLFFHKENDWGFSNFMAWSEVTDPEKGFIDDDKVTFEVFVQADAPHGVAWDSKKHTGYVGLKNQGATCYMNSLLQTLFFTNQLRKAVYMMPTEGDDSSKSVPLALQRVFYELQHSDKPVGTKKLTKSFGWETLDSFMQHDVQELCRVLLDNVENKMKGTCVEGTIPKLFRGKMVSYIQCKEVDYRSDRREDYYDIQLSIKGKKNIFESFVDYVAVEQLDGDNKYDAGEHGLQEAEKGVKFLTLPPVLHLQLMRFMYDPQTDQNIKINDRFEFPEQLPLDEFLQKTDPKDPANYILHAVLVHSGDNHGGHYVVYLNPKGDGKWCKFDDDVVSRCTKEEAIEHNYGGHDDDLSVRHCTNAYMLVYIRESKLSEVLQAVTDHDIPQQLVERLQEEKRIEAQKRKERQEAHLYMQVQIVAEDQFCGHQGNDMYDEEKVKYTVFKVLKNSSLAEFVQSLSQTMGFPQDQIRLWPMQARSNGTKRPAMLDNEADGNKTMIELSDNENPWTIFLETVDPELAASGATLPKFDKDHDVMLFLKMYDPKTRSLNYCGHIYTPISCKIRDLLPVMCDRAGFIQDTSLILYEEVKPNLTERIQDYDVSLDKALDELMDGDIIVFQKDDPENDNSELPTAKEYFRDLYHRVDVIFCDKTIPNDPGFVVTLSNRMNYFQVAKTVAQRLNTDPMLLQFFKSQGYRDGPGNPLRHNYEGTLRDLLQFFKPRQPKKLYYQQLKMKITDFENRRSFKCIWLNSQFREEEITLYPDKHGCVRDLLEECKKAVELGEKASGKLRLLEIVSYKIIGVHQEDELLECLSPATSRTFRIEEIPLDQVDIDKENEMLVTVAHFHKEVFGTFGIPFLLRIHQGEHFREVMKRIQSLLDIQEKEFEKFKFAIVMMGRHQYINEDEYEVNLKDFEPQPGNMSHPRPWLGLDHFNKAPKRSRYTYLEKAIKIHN
Chain of USP54 (Q70EL1 whole entry): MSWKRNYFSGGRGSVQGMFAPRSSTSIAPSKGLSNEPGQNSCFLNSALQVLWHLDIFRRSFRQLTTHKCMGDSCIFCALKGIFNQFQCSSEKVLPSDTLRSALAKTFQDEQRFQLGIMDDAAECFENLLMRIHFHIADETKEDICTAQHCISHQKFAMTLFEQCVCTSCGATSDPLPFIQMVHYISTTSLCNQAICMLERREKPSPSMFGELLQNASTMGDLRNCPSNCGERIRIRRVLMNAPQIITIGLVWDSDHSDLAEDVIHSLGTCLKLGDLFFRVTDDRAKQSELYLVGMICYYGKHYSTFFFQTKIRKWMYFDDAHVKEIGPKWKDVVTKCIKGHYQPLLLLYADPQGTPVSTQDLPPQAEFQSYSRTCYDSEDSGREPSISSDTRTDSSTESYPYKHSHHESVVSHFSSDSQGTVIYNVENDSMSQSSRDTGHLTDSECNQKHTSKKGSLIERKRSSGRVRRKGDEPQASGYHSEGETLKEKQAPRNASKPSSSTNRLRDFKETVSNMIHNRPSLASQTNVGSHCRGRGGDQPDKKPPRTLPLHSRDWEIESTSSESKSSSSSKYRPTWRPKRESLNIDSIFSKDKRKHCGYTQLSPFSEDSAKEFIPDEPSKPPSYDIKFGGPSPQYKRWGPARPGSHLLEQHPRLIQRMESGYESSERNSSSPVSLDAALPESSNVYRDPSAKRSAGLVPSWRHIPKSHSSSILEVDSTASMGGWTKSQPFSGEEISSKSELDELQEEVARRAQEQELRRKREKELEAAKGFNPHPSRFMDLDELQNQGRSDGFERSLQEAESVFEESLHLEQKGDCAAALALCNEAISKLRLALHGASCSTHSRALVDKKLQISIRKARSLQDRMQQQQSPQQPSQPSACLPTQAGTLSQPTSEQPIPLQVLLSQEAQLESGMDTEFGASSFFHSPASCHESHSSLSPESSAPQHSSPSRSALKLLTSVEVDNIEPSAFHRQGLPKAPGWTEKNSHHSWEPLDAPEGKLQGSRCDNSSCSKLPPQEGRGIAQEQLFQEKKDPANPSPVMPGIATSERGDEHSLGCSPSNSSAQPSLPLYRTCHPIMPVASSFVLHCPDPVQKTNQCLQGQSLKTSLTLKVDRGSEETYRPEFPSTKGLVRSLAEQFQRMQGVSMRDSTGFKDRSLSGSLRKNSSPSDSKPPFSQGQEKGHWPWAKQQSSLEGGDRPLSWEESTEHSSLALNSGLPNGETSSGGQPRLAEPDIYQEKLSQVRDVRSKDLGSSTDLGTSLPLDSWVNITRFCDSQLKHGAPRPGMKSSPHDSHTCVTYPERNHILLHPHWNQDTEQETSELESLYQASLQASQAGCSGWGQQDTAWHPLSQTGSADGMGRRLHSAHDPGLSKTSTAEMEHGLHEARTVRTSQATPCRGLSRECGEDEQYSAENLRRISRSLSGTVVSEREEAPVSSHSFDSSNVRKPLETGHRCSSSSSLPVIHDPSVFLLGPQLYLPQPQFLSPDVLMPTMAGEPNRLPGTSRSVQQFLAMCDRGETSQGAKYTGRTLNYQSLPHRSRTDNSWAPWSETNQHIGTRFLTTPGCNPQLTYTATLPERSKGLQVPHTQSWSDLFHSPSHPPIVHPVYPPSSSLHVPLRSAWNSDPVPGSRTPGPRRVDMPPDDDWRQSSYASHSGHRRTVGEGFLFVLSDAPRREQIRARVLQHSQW
Chain of USP46 (P62068 whole entry): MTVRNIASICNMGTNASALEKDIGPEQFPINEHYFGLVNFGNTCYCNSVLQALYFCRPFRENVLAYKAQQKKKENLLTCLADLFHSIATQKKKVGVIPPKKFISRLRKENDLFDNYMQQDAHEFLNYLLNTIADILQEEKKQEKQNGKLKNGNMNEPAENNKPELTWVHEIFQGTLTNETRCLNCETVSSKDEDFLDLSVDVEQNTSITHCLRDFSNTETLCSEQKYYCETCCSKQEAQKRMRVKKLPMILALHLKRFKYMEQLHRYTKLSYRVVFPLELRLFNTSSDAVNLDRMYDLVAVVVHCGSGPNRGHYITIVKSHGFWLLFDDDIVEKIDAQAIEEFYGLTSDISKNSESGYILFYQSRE

CC(O)CC1CCN(C(=O)CCl)CC1 (stereo not drawn)
inactive: USP42 0.406 | USP46 -0.263 | USP47 -0.689 | USP48 0.00631 | USP5 -0.447 | USP54 -0.0986 | USP7 -0.335 | USP8 -0.0562
